# Results from the supplement of paper PMC7801607.
# What was measured:
# CHO = test: % viability of CHO cells (MTT); higher = less toxic; settings: 48 h
# In short: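 For 48 h, attached CHO cells (10^6 cells/well, 200 µL, seeded the night before) were kept in fresh medium carrying compound at 2 or 20 µM. A colorimetric tetrazolium (MTT) assay then gave survival as percent viability versus untreated cells.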
# HepG2-A16-CD81 = test: % inhibition of HepG2 viability (CellTiter-Glo); higher = more toxic; settings: 5 µM
# [1] = test system: Plasmodium falciparum NF54 stage IV/V gametocytes; test: % inhibition of gametocyte viability (PrestoBlue); higher = more inhibition; settings: 48 h
# In short: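 Stage IV/V NF54 gametocytes at 2% gametocytaemia and 5% haematocrit (100 µL/well) were treated with compound at 1 or 5 µM and incubated for 48 h at 37 °C under stationary, hypoxic conditions. PrestoBlue (10 µL) was then added for 2 h, and fluorescence at 612 nm was read on 70 µL of transferred supernatant. Percent inhibition of gametocyte viability was normalised to vehicle and kill controls within one run.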
# [2] = test system: Plasmodium falciparum NF54 asexual blood stage; test: % inhibition of asexual blood stage proliferation (pLDH); higher = more inhibition; settings: 72 h
# In short: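 Plasmodium falciparum NF54 ring-stage cultures (1% haematocrit, 2% parasitaemia) were incubated with compound at 2 or 20 µM for 72 h at 37 °C under 4% CO2, 3% O2 and 93% N2. Survival was read at 620 nm with the parasite lactate dehydrogenase assay. Results were reported as percent inhibition of asexual proliferation relative to controls.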
# [3] = test system: Plasmodium falciparum NF54 stage IV/V gametocytes; test: % inhibition of gametocyte viability (ATP bioluminescence); higher = more inhibition; settings: 24 h
# In short: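 Stage IV/V NF54 gametocytes from density gradients (30,000 per well, 96-well plates) were incubated with compound at 1 or 5 µM for 24 h at 37 °C. A single run supplied percent inhibition of gametocyte viability, based on ATP measured with Promega BacTiter Glo and normalised to control wells.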
# [4] = test system: Plasmodium falciparum NF54 stage IV/V gametocytes; test: % inhibition of gametocyte viability (luciferase reporter); higher = more inhibition; settings: 48 h
# In short: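 Percent inhibition came from luminescence and was normalised to controls in a single run. Gametocytes (stage IV/V, NF54-Pfs16-GFP-Luc line, 2% gametocytaemia, 2% haematocrit) were treated with compound at 1 or 5 µM and incubated for 48 h at 37 °C without agitation under hypoxia. Readings used 30 µL lysate with 30 µL Promega luciferin substrate on a GloMax-Multi+ reader, integrating for 10 s.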
# [5] = test system: Plasmodium berghei ANKA liver stage in HepG2-A16-CD81; test: % inhibition of liver stage parasite viability (luciferase); higher = more inhibition; settings: 5 µM; 48 h
# Procedure: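 Single-concentration screen of the MMV Pandemic Response Box. P. falciparum NF54 asexual blood stages: pLDH assay, 72 h at 37 °C, 2 and 20 µM, n=2. Stage IV/V gametocytes (NF54): luciferase reporter (NF54-Pfs16-GFP-Luc, 48 h), ATP bioluminescence (24 h) and PrestoBlue (48 h) at 1 and 5 µM, n=1. P. berghei liver stage (luciferase in HepG2-A16-CD81, 48 h post infection) at 5 µM, n=4. All normalised to DMSO and kill controls as % inhibition.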
# 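For % inhibition of HepG2 viability (CellTiter-Glo) in this document: HepG2-A16-CD81 hepatoma cells plated as in the liver-stage assay but without sporozoites, with DMSO wells as negative and 25 µM puromycin as positive control.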
Compound,% viability of CHO cells (CHO; 2 µM) [%],% viability of CHO cells (CHO; 20 µM) [%],% inhibition of HepG2 viability (HepG2-A16-CD81) [%],% inhibition of gametocyte viability ([1]; 1 µM) [%],% inhibition of gametocyte viability ([1]; 5 µM) [%],% inhibition of asexual blood stage proliferation ([2]; 2 µM) [%],% inhibition of asexual blood stage proliferation ([2]; 20 µM) [%],% inhibition of gametocyte viability ([3]; 1 µM) [%],% inhibition of gametocyte viability ([3]; 5 µM) [%],% inhibition of gametocyte viability ([4]; 1 µM) [%],% inhibition of gametocyte viability ([4]; 5 µM) [%],% inhibition of liver stage parasite viability [5] [%]
O=c1cc(OCc2ccccc2)ccn1Cc1ccccc1,82.6,98.7,-3.88,14.1,6.4,6.62,51.5,< 0,< 0,< 0,< 0,20.3
CCN(CC)S(=O)(=O)c1ccc(Cl)c(C(=O)Nc2sc3c(c2C#N)CCCC3)c1,100,109,20.9,< 0,< 0,0.194,18.9,< 0,< 0,< 0,9.16,69.2
O=C(Nc1ccccc1C(=O)O)c1cccc(Oc2ccccc2)c1,113,61,6.41,37.4,5.84,-5.74,-12.5,< 0,< 0,< 0,< 0,
O=C(O)c1cc(-c2ccccc2)nc2ccccc12,114,94,-0.148,< 0,< 0,27,90.2,1.38,< 0,1.7,< 0,38.5
Cc1nc2ccc(Oc3ccccc3)cc2c2c1CCN2CCc1ccccc1,77.5,-1.21,2.52,1.5,60,75.9,110,20.1,93.2,33,63.3,27
NNC(=O)c1ccncc1,94.3,96.5,8.54,< 0,4.24,40.1,71.2,< 0,< 0,17.1,< 0,
CN(C)[C@@H]1C(=O)C(C(N)=O)=C(O)[C@@]2(O)C(=O)C3=C(O)c4c(O)c(NC(=O)CN5CCCC5)cc(F)c4C[C@H]3C[C@@H]12,99.3,125,21,13.1,< 0,72.1,88,< 0,< 0,< 0,< 0,-4.53
O=C(O)C(Cc1c[nH]c2ccccc12)N1C(=O)c2ccccc2C1=O (configuration not stated),89.9,92,-0.93,< 0,< 0,33.4,72.4,8.39,< 0,13,22.9,21.1
Nc1nc(Nc2ccc3nc(-c4ccc(F)cc4)cc(N)c3c2)cc(-c2ccccc2)n1,-4.05,-8.47,-4.55,32.5,84.6,83,96.9,95.5,95,98.5,98.6,13.6
CNCC(=O)OCc1cccnc1N(C)C(=O)OC(C)[n+]1cnn(C[C@](O)(c2cc(F)ccc2F)[C@@H](C)c2nc(-c3ccc(C#N)cc3)cs2)c1 (some centres not stated),94.9,98.8,14.7,8.15,23.3,0.721,37.7,< 0,< 0,< 0,< 0,29.6
CNc1nc(=O)[nH]cc1F,95.1,98.5,-2.31,< 0,8.84,-10.3,-14.1,< 0,< 0,< 0,< 0,18.4
N#Cc1c(F)c(Cl)c(NCc2ccccc2)c(C#N)c1F,102,-2.81,2.78,20.8,49.5,56.1,95.3,< 0,20.5,2.47,52.5,22.3
